Screening data deposited in PubChem BioAssay by National Center for Advancing Translational Sciences (NCATS).
TDP1 cell CPT = growth inhibition of DT40 Tdp1-/-;hTDP1 cells with camptothecin (screen for TDP1 inhibitors). chicken DT40 Tdp1-/-;hTDP1 cells + 20 nM CPT, ATP luminescence, 48 h. Potency, µM (top dose mostly 46.2 µM), without a hit: top-dose activity change, negative = growth inhibition, most hits filed as inhibitors. actives 12% (n = 420,000); also: nearly all actives have a fitted effect of over 55% in size
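Chicken DT40 Tdp1-/- cells complemented with human TDP1, 400 cells/well, exposed to compounds plus 20 nM camptothecin for at least 48 h at 37 C; viability read as ATP content by CellTiter-Glo luminescence.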
TDP1 inh = TDP1 (human) enzyme inhibition | Q9NUW8 | recombinant TDP1, AlphaScreen DNA substrate cleavage | Potency, µM (highest dose often 130 µM), for inactives: at the highest dose activity change, negative = inhibition, most hits filed as inhibitors | actives 0.28% (n = 350,000); also: nearly all actives have a fitted effect of over 40% in size
Target sequence (Q9NUW8 whole entry, looked up): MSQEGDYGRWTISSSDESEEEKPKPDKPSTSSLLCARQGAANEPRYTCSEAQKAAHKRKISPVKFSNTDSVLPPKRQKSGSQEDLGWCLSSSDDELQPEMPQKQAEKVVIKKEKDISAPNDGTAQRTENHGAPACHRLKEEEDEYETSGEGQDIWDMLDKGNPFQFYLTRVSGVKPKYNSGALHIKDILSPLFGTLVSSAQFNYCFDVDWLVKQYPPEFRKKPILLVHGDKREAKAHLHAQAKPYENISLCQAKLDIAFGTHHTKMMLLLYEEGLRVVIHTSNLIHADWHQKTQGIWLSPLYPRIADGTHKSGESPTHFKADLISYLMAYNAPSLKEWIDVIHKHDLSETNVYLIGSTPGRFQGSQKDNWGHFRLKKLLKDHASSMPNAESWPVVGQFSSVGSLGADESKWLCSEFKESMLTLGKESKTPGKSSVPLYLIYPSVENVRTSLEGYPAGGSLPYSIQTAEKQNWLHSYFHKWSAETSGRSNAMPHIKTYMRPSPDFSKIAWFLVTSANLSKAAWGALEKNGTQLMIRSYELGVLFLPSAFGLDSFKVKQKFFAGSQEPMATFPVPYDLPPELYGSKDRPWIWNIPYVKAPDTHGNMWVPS
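Recombinant human Tdp1 (E. coli-expressed, 1 nM final) preincubated with compounds 15 min at room temperature, then 5'-biotin/3'-phosphotyrosine-FITC DNA substrate (15 nM final) added for 5 min. AlphaScreen beads (10 ug/ml final) added 10 min; cleavage lowers signal.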
Gal4-VP16 FLuc = inhibits Gal4-VP16 luciferase reporter, ROR gamma counter-screen | Drosophila S2 Gal4-VP16 UAS-luciferase, luminescence, 20 h | Potency, µM (titrated, usually from 53.6 µM), for inactives: at the highest dose activity, negative = inhibition, most hits filed as inhibitors | actives 3.5% (n = 310,000);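 also: Gal4-VP16 expression switched on by copper sulfate through the metallothionein promoter; nearly all actives have a fitted effect of over 50% in size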
RORg inh = blocks mouse ROR gamma transcriptional activity; actives 5.4% (n = 310,000); Potency, µM (series often up to 53.6 µM), without a hit: at the top dose activity change, negative = inhibition, actives largely listed as inhibitors; Drosophila S2 Gal4-RORgamma UAS-luciferase reporter, 20 h; P51450; also: nearly all actives have a fitted effect of over 60% in size
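Drosophila S2 cells stably expressing Gal4-DBD/mouse RORγ fusion under metallothionein promoter plus UAS-luciferase; compound 1 h, then 700 uM CuSO4 induction for 20 h at ambient temperature; inhibition read as reduced luminescence.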
DT40 TDP1 no CPT = qHTS for Inhibitors of human tyrosyl-DNA phosphodiesterase 1 (TDP1): qHTS in cells in absence of CPT. DT40 Tdp1-/- hTDP1 cells, no CPT, ATP luminescence, 48 h. Potency, µM (series often up to 46.2 µM), for inactives: at the top dose activity change, negative = growth inhibition, usual class: inhibitors. actives 15% (n = 420,000); also: nearly all actives have a fitted effect of over 55% in size
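Stably hTDP1-transfected Tdp1-null chicken DT40 cells were treated with library compounds minus camptothecin and grown for at least 48 hr at 37 °C, after which cellular ATP was quantified by luminescence.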
An asterisk follows results filed as active; ? = inconclusive; . = no result shown; [ ] = dose if it differs, or a comment. The list is not random: actives were taken first. Their share in the collection is about 19%. Calls follow the shape of the dose curve; as a rule, active = well fitted curve in the direction sought with a large enough effect; inconclusive = small, poorly fitted or top-dose-only effect, or another doubt; inactive = no such curve, though single readings can be large; an effect the other way counts as inactive or inconclusive. % is scaled to controls: 0 for no effect and ±100 for the full control effect; potency is read from the fitted curve at half-maximal effect.

SMILES	TDP1 cell CPT	TDP1 inh	Gal4-VP16 FLuc	RORg inh	DT40 TDP1 no CPT
COc1ccc(-c2nn(-c3ccccc3)cc2/C=C2/SC(=S)N(CCC(=O)O)C2=O)c(C)c1	?	39.8µM*	?	?	?
CS(=O)(=O)Nc1ccc(Cc2ccc(NS(C)(=O)=O)cc2)cc1	-7.8%	-2.1%	?	35.5%	-27.3%
CCCCn1cc(S(=O)(=O)c2ccc(OC)cc2)c(=O)c2cc(F)c(N3CCCC3)cc21	11.6µM*	-5.0%	.	.	10.3µM*
Cc1ccc(-n2c(C)cc(C(=O)Cn3nc(C(=O)O)c4ccccc4c3=O)c2C)cc1	?	5.5%	?	?	?
COc1ccc(NC(=O)C(c2ccccc2)n2c(=O)c(-c3ccco3)nc3ccccc32)cc1 (stereo not given)	10.3µM*	.	.	.	9.2µM*
COc1ccc(NC(=O)Cn2c(=O)n(-c3cccc(C)c3)c(=O)c3c2c2cc(C)ccc2n3C)cc1OC	-5.6%	2.9%	.	.	?
O=C(c1ccccc1)c1ccc(CN2C(=O)c3ccccc3C2=O)o1	-4.9%	7.0%	20.2%	35.0%	-1.7%
Cc1csc(/C(=N\O)c2csc(C)n2)n1	-24.0%	9.1%	4.47µM*	2.82µM*	?
C/C(=N\O)c1ccc(N2C(=O)C3CC=C(Cl)CC3C2=O)cc1 (stereo not given)	0.3%	2.8%[56.1 µM]	-14.4%	6.0%	5.0%
CC(/C=C/c1ccc2c(c1)OCO2)=N/NC(=O)c1cccnc1	-30.0%	5.6%	6.31µM*	3.55µM*	?
COc1ccccc1C(=O)NNC(=O)CCCN1C(=O)/C(=C/c2cccs2)SC1=S	?	-1.1%	?	-12.1%[10 µM]	?
O=C1CC(N2CCN(c3ccccc3)CC2)C(=O)N1c1ccc2c(c1)OCCO2 (stereo not given)	-2.6%	4.1%	-16.4%	28.0%	-1.6%
CCSc1nccc(-c2nn(-c3ccc(C)cc3)ccc2=O)n1	6.51µM*	2.3%	-11.5%	-2.0%	6.51µM*
O=C(O)COCC(=O)N1CCCN(c2ccc(C(F)(F)F)cn2)CC1	-4.9%	.	19.5%	-6.7%	-3.1%
O=C(CN1CCCCC1)Nc1ccc(NC(=O)c2ccc(Cl)cc2)cc1Cl	13µM*	-2.0%	?	11.9%	25.9µM*
COc1ccccc1NC(=O)Cn1c(=O)c(N(C)C)c(N)n(C)c1=O	4.8%	0.0%	18.0%	-3.1%	2.9%
CCCCN(C)C(=O)C1CCC(CNS(=O)(=O)c2ccc3c(c2)CC(C)N3C(C)=O)CC1 (stereo not given)	13µM*	4.0%	10.5%	14.3%	16.4µM*
COc1ccc(OCCCC(=O)Nc2ccc(OC)c(S(=O)(=O)N3CCOCC3)c2)cc1	-20.7%	-0.3%	.	.	-22.5%
CS(=O)(=O)CCC(C(=O)N1CCOCC1)N1C(=O)c2cc(Cl)c(Cl)cc2C1=O (stereo not given)	-3.2%	1.2%	-16.4%	-0.4%	-8.4%
CC(=O)NCCc1ccc(-c2csc(NC(=O)C3CC(=O)N(C4CCCC4)C3)n2)cc1 (stereo not given)	?	-7.1%	.	.	?
O=C(c1csnn1)N1CCC2(CC1)CN(C(c1ccccc1)c1ccccc1)C2	-15.1%	.	2.5%	7.5%	?
N#CC1=C(N)Oc2c(ccc3cccnc23)C1c1cccnc1 (stereo not given)	5.8µM*	-0.2%	-13.8%	6.8%	5.17µM*
Cc1cccc(C)c1N1CC(=O)N(c2c(C)cccc2C)CC1=O	-1.3%	6.2%	-2.7%	18.9%	21.8%
O=S(=O)(NCCSc1nnnn1-c1ccccc1)c1cccs1	-2.6%	0.0%	8.8%[0.365 µM]	-0.6%	-30.0%
CCCCNC(=O)c1nc(-c2ccc(C(F)(F)F)cc2)oc1-c1ccccc1	-24.0%	.	.	.	-20.1%
SMILES	TDP1 cell CPT	TDP1 inh	Gal4-VP16 FLuc	RORg inh	DT40 TDP1 no CPT
C=CCNC(=S)N1CCC(Cc2ccccc2)CC1	?	1.6%	?	?	?
CSc1ncccc1C(=O)OCn1nnc2ccccc2c1=O	-25.7%	0.0%	-1.1%	8.9%	-0.6%
O=C(Nc1ccc([N+](=O)[O-])cc1)c1cccc([N+](=O)[O-])c1	5.6%	.	.	.	8.7%
N#CCCn1cnc2c(=S)nc[nH]c21	-18.9%	1.1%	4.0%	-24.4%	-1.0%
CCCN(C(=O)Cc1c(C(=O)O)[nH]c2ccc(Cl)cc12)c1ccc(OCC)cc1	?	0.0%	.	.	-11.1%
CCOc1ccc(OCCSc2nc(C)cc(=O)[nH]2)cc1	11.6µM*	3.1%	?	-38.2%	20.6µM*
CC(C)CC(C(=O)NC1CCCCC1)N(Cc1cccs1)C(=O)c1snc(C(N)=O)c1N (stereo not given)	?	5.1%	19.8%	2.6%	?
COc1cc(OC)c(NC(=O)c2cc3ccccc3cc2O)cc1Cl	10.3µM*	.	.	.	?
O=[N+]([O-])c1cc(-c2nc(-c3ccccc3)no2)ccc1NCCc1ccccc1	-6.4%	8.6%	.	.	-12.6%
CC(O)(c1cccnc1)c1nc(-c2ccc3ccccc3c2)cs1 (stereo not given)	20.6µM*	.	.	.	23.1µM*
CCn1c2ccccc2c2cc(NC(=O)c3ccc(Br)o3)ccc21	?	-1.5%	-5.4%	-1.5%	?
CC(=O)NC(c1cc(Cl)c2cccnc2c1O)C(C)C (stereo not given)	.	1.7%	.	.	.
CC(C)(C)C(=O)N1CCN(c2nc3c(F)cccc3s2)CC1	16.4µM*	2.6%	.	.	16.4µM*
COc1ccc(N(CC(=O)Nc2cc(OC)ccc2OC)S(=O)(=O)c2c(C)nn(C)c2C)cc1	20.6µM*	2.5%	1.7%	-12.9%	?
Cc1ccc2nc(Nc3nc(CSc4nc5ccccc5s4)cc(=O)[nH]3)nc(C)c2c1	11.6µM*	1.1%	-2.1%	-2.1%[10 µM]	14.6µM*
O=C1c2ccccc2C(=O)c2c1oc(C(F)(F)F)c2C(=O)c1ccccc1	11.6µM*	4.0%	-13.6%	-7.5%	16.4µM*
CN(Cc1ccccc1)C(=O)c1ncn(Cc2ccccc2)c1C(=O)N(C)Cc1ccccc1	?	-0.4%	.	.	18.4µM*
O=c1c2ccccc2[nH]c(=S)n1C1CCCCC1	-0.8%	0.9%	2.82µM*	0.891µM*	5.6%
O=C1[C@H](Cc2ccccc2)NCC=CC[C@@H](c2ccc(Cl)cc2)N1Cc1ccccc1	?	.	.	.	10.3µM*
CC(=O)Nc1sc2c(c1C(N)=O)CCN(Cc1ccccc1)C2	7.1%	.	-7.4%	-4.4%	-21.0%
CCCCC(=O)Nc1nc(C)c(-c2csc(Nc3cc(OC)ccc3OC)n2)s1	6.51µM*	8.8%	-7.6%	33.2%	?
COCCNC(=O)c1cc(-c2ccccc2)n(CC2CC(c3ccc(OC)cc3)=NO2)n1 (stereo not given)	?	0.0%	.	.	?
COc1ccc(/C=c2\sc3nc(-c4ccccc4)c(-c4ccccc4)n3c2=O)cc1OC	?	2.0%	-10.7%	15.9%	16.4µM*
COC(=O)[C@@]12CCCN1[C@H](c1ccc(-c3ccc(OC)cc3)c(OC)c1)[C@H]1C(=O)N(C)C(=O)[C@H]12	?	4.2%	.	.	?
COC(=O)Nc1cc(C)nc2ccccc12	-16.0%	-5.9%	12.0%	?	-20.5%
Cc1ccc2nc(-c3c[nH]c4ccccc34)c(Nc3ccc(F)cc3)n2c1	14.6µM*	7.3%	.	.	18.4µM*
